# Source: PubChem BioAssay
# For some of these results: Measured potencies and affinities stand elsewhere. Results filed as inconclusive are left out. Unmarked numbers belong to inactive results. This is one part of the list. Activity calls are given as the source filed them.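 The calls were made as follows, unless noted: active = signal drop whose fitted half-maximal concentration is at most twice the top valid dose, in every test run; inconclusive = mixed calls across runs, poor fit, or flat 30 to 70% inhibition; inactive = wrong direction, flat within 30%, or potency beyond limit.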
# Experiments:
# [1] = RMG-1 ovarian cancer cell viability loss – cherry-pick, dose response (AID 687029);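 also: cells exposed to compound for 96 hours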
# [2] = IOSE-T80 viability loss, PAX8-independent line – cell-based, cherry-pick, selectivity assay for PAX8 inhibitor project, dose response (AID 687032;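 active = fitted half-maximal concentration for viability loss no higher than twice the top valid dose, in every repeat run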;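 also: cells exposed to compound for 96 h before reading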)
# [3] = small-molecule DNA binding by polarization – biochemical, fluorescence polarization, cherry-pick, counter-screen for EWS/Fli inhibitor project, dose response (AID 720586;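 active = fitted curve reaches a 35% signal fall AC35 below twice the sample's top valid tested dose, actives reach about 48 µM in these data; inactive = the rest, including activity in the rising direction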;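 also: lower polarization ratio signals compound binding to DNA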)
# [4] = general cell-killing toxicity readout – plate reader, dry powder samples, cytotoxicity control for PAX8 inhibitor project, dose response (AID 743021; call rule not given here)
# [5] = CMV-driven luciferase expression suppression in HEK293 – cell-based, luminescence, dry powder, counter-screen for Pax8 inhibitor project, dose response (AID 743020;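 active = signal-lowering compounds whose fitted half-maximal concentration is at or below twice the top tested dose in every run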;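 also: HEK293 cells stably expressing the CMV luciferase reporter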)
Compound,outcome [1],outcome [2],AC35 [3],outcome [4],outcome [5]
COc1ccc(-c2sc3ccccc3c2-c2ccc(OCCN(C)C)cc2)cc1,inactive,inactive,–,–,–
C[C@H](CO)N1C[C@H](C)[C@@H](CN(C)S(=O)(=O)c2ccc(F)cc2)OCCCC[C@H](C)Oc2ccc(NS(=O)(=O)c3ccc(Cl)cc3)cc2C1=O,inactive,inactive,–,–,–
C#Cc1cc(N2CCN(C(=O)c3ccoc3)CC2)n2nc(-c3cccc(Cl)c3)cc2n1,inactive,inactive,–,–,–
CC1CCN(c2ccc(-c3cccc(NC(=O)C(F)(F)F)c3)nn2)CC1,inactive,inactive,–,–,–
NC1=CC(=O)C(=O)c2cccnc21,inactive,inactive,inactive,inactive,–
COc1ccc(/C=N/Nc2cc(C)nc3ccc(Br)cc23)cc1,inactive,inactive,–,–,–
O=c1c2ccccc2cnn1-c1nc2ccccc2[nH]1,inactive,inactive,–,–,–
O=C(C#Cc1ccccc1)c1ccco1,inactive,inactive,–,–,–
CCC(OC(=O)c1ccc(S(C)(=O)=O)c([N+](=O)[O-])c1)C(=O)NC1C2CC3CC(C2)CC1C3 (configuration not stated),inactive,inactive,–,–,inactive
Cc1nn(-c2ccccc2)c(Cl)c1CN(C(=O)CCl)c1ccc(Cl)cc1,inactive,inactive,–,–,–
COc1ccc(C#Cc2ccc([C@H]3[C@@H](CO)N4CCCCN(C(=O)Nc5cccc(F)c5)C[C@H]34)cc2)cc1,inactive,inactive,–,–,–
COc1ccc(N(C(=O)CCl)C(C(=O)NCCc2ccccc2)c2cccs2)cc1Cl (configuration not stated),inactive,inactive,–,–,–
CN1CCN(CCCNC(=O)c2ccc(/C=C3\Oc4ccccc4N(Cc4ccc(Cl)cc4)C3=O)cc2)CC1,inactive,inactive,–,–,–
O=C(Nc1ccc2nc3n(c(=O)c2c1)CCCCC3)c1cc([N+](=O)[O-])ccc1F,inactive,inactive,–,–,–
CCS(=O)(=O)c1ncc(Cl)c(C(=O)Nc2ccc(S(=O)(=O)N(C)c3ccccc3)cc2)n1,inactive,inactive,–,–,–
Brc1ccc2nc(-c3ccc(CN4CCC(c5nc6ccccc6[nH]5)CC4)cc3)c(-c3ccccc3)nc2c1,inactive,inactive,–,–,–
OC(CNCC(c1ccc(Cl)cc1Cl)c1c[nH]c2ccccc12)c1ccccc1 (configuration not stated),inactive,inactive,–,–,–
OCC1OC(n2cnc3c(NCc4ccco4)ncnc32)C(O)C1O (configuration not stated),inactive,inactive,–,–,–
COc1ccc(C2C(O)C(c3c[nH]c4ccccc34)=NN2C(=O)CCl)cc1 (configuration not stated),inactive,inactive,–,–,–
Cc1cc(C)c2nc(C)cc(N/N=C/c3ccc(O)cc3)c2c1,inactive,inactive,–,–,–
COc1cc(/C=N/Nc2nc(Nc3ccc(C)cc3)nc(-n3nc(C)cc3C)n2)cc(OC)c1OC,inactive,inactive,–,–,–
Cc1cc(=O)n2c3c(c4c(cc13)c(CN(C)C)cc(=O)n4C)OC2,inactive,inactive,–,–,–
COc1ccc(N(C(=O)CCl)C(C(=O)NC2CCCCC2)c2cccnc2)cc1 (configuration not stated),inactive,inactive,–,–,–
CC1OC(CC(=O)O)CC2=C1C(=O)c1c(O)cccc1C2=O (configuration not stated),inactive,inactive,–,–,–

Compound,outcome [1],outcome [2],AC35 [3],outcome [4],outcome [5]
C[C@H]1CN([C@@H](C)CO)C(=O)c2c(c3ccccc3n2C)-c2ccccc2CO[C@H]1CN(C)S(=O)(=O)c1ccc([N+](=O)[O-])cc1,inactive,inactive,–,–,–
CCC[C@H](CN[C@@H](CNC)[C@H](C)CC)NCCc1cc(C(F)(F)F)cc(C(F)(F)F)c1,inactive,inactive,–,–,–
CCS(=O)(=O)c1ncc(Cl)c(C(=O)Nc2ccc(C)cc2)n1,inactive,inactive,–,–,–
O=c1c(Cl)c(Cl)cnn1-c1ccccc1,inactive,inactive,–,–,–
C=CCOc1ccccc1CN(C(=O)CCl)c1ccc2c(c1)OCO2,inactive,inactive,–,–,–
CN(C[C@H]1N[C@@H](CO)[C@@H]1c1ccc(-c2cccnc2)cc1)C(=O)c1ccccc1,inactive,inactive,–,–,–
COc1ccccc1N(C(=O)CCl)c1cn(C(C)=O)c2ccccc12,inactive,inactive,–,–,–
Cc1ccc(-n2nc(C)c(NC(=O)CCl)c2C)cc1C,inactive,inactive,–,–,–
CC1(C)CC(=O)C=C(C#CC2(O)CCCCC2)C1,inactive,inactive,–,–,inactive
COc1cccc(N(C(=O)c2ccco2)c2nc(-c3sc(NC(=O)c4ccco4)nc3C)cs2)c1,inactive,inactive,–,–,inactive
Cc1cccc(N(Cc2ccccc2)C(=O)CCl)c1,inactive,inactive,–,–,inactive
CCN1CCN(Cc2ccc(NC(=O)c3cc(NC(=O)c4cncc(-c5ccc(C#N)cc5)c4)cc(OC)c3)cc2C(F)(F)F)CC1,inactive,inactive,–,–,inactive
O=C(Nc1cccc(NC(=O)c2ccc([N+](=O)[O-])o2)c1)c1ccco1,inactive,inactive,–,–,inactive
COc1ccccc1C(=O)Nc1nc2ccccc2s1,inactive,inactive,–,–,inactive
COc1cc(OC)nc(-n2ncc(Br)c(Br)c2=O)n1,inactive,inactive,–,–,inactive
O=C(OCc1ccccc1)N(CCCCN(CCCNCc1ccccc1)C(=O)OCc1ccccc1)CCCNCc1ccccc1,inactive,inactive,–,–,inactive
CN(C[C@H]1N[C@@H](CO)[C@@H]1c1ccc(C2=CCCC2)cc1)C(=O)c1ccncc1,inactive,inactive,–,–,inactive
O=C(O)c1ccc(N/N=C/c2ccc3nccnc3c2)cc1,inactive,inactive,–,–,inactive
CS(=O)(=O)c1ccc(C(=O)OCC(=O)N2CCN(CCC3CCCCC3)CC2)cc1[N+](=O)[O-],inactive,inactive,–,–,inactive
C=C1CCc2c([nH]c3ccc(OCC(C)C)cc23)C1=O,inactive,inactive,–,–,inactive
COc1ccccc1C#Cc1ccc([C@H]2[C@@H](CO)N(C(=O)C3CCCCC3)[C@H]2C#N)cc1,inactive,inactive,–,–,inactive
O=C(CCl)N=c1sccn1Cc1ccccc1Cl,inactive,inactive,–,–,inactive
COc1ccc(C#Cc2ccc([C@@H]3[C@H](CO)N4CCCCN(C(=O)Nc5cccc(F)c5)C[C@@H]34)cc2)cc1,inactive,inactive,–,–,inactive
O=C(C[C@@H]1C/C=C/CC[C@H](Cc2ccc(F)cc2)C(=O)OC[C@@H](Cc2ccccc2)NC1=O)N[C@H](CO)Cc1ccccc1,inactive,inactive,–,–,inactive

Compound,outcome [1],outcome [2],AC35 [3],outcome [4],outcome [5]
Cc1nn(-c2nc3ccccc3[nH]2)c(=O)c2ccccc12,inactive,inactive,–,–,inactive
CC(C)N(CC(=O)Nc1ccc(Cl)cc1C(F)(F)F)C(=O)CCl,inactive,inactive,–,–,inactive
Cc1ccc2c(CC(=O)OCC(=O)Nc3ccc(Cl)cn3)coc2c1,inactive,inactive,–,–,inactive
COc1ccc(S(=O)(=O)/N=C2\C=C(Nc3ccc(O)cc3)C(=O)c3ccccc32)cc1,inactive,inactive,–,–,inactive
O=C(CC1SC(=Nc2cccc3ccccc23)N(Cc2ccccn2)C1=O)Nc1ccccc1Br (configuration not stated),inactive,inactive,–,–,inactive
COc1cccc(/C=C2/Sc3ccc(C(=O)NCCN4CCCCCC4)cc3NC2=O)c1,inactive,inactive,–,–,inactive
CC(C)CN1CCN(C(=O)COC(=O)c2ccc(S(C)(=O)=O)c([N+](=O)[O-])c2)CC1,inactive,inactive,–,–,inactive
COC(=O)C1=C(C)N(Cc2cccc(C(F)(F)F)c2)C(=NCC2CC2)NC1c1cccc(C(F)(F)F)c1 (configuration not stated),inactive,inactive,–,–,inactive
C=C1CC(Cn2cc(Br)c(=O)[nH]c2=O)(c2ccc(-c3ccccc3)cc2)OC1=O (configuration not stated),inactive,inactive,–,–,inactive
COC(=O)[C@@H]1Cc2c([nH]c3ccccc23)C(C)(C)N1C(=O)CCl,inactive,inactive,–,–,inactive
O=C(NC1=CC(=O)c2ccccc2C1=O)c1ccccc1,inactive,inactive,–,–,inactive
COc1cccc(/C=N/Nc2cc(C)nc(-c3ccccc3O)n2)c1O,inactive,inactive,–,–,inactive
O=C1C=CC(=O)c2c(O)c(N3CCN(CCOCCO)CC3)c(Br)c(O)c21,inactive,inactive,–,–,inactive
COc1ccc(C(C(=O)NC2CCCCC2)N(C(=O)CCl)c2ccc(C)cc2)cc1 (configuration not stated),inactive,inactive,–,–,inactive
CCOc1ccccc1NC(=O)c1nc(S(=O)(=O)Cc2ccccc2)ncc1Cl,inactive,inactive,–,–,inactive
C[C@H](CO)N1C[C@H](C)[C@@H](CN(C)C(=O)Nc2ccc3c(c2)OCO3)Oc2cc(C#Cc3ccncc3)ccc2S1(=O)=O,inactive,inactive,–,–,inactive
COc1cccc(/C=N/Nc2ccc(C(=O)O)cc2)c1O,inactive,inactive,–,–,inactive
C#CCN(C[C@@H]1[C@@H](OC(=O)NCCCCCC)[C@@H](OC(=O)NCCCCCC)Cn2c(=O)ccc(=O)n21)S(=O)(=O)c1ccc(C)cc1,inactive,inactive,–,–,inactive
Cc1cc(N/N=C/c2ccc(O)c(C)c2O)nc(-c2ccccc2O)n1,inactive,inactive,–,–,inactive
O=C(NC1CCCCC1)C(c1cccnc1)N(C(=O)CCl)c1ccccc1Cl (configuration not stated),inactive,inactive,–,–,inactive
COc1ccccc1-c1ccc(OCCCN2CCC(C(O)(c3ccccc3)c3ccccc3)CC2)cc1,inactive,inactive,–,–,inactive
CCSc1ccc(-c2cc(NC=O)c3ncc(-c4cccc(C(=O)NCCN(C)C)c4)n3c2)cc1,inactive,inactive,–,–,inactive
COC(=O)C1=C(SC)N(c2ccccc2)C(c2ccccc2)CC1=O (configuration not stated),inactive,inactive,–,–,inactive
COc1ccc(/C=C/c2nc3ccccc3n2C)cc1,inactive,inactive,–,–,inactive
